SW480 rerep – DNA re-replication induction in SW480 cells. 1.8% of 340,000 active. AID 624297. SW480 DNA re-replication, Hoechst DNA content imaging, 48 h. Potency, µM (highest dose often 46.1 µM), for inactives: at the highest dose re-replication activation, most hits filed as activators; further: % of control where 0% means no effect; nearly all actives have a fitted effect of over 55% in size
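250 cells/well; 23 nL cpd via pin tool; 48 hr, 37 C, 5% CO2; Hoechst 40 min; imager read of total nuclear intensity, ex 405/em 500-530 nm.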
KB-3-1 tox – kills parental KB-3-1 adenocarcinoma cells; KB-3-1 viability, CellTiter-Glo ATP luminescence, 72 h; Potency, µM (highest dose often 46.1 µM), actives largely listed as cytotoxic; 1.4% of 400,000 active; AID 1347075; further: on the % scale 0 is the no-effect control and ±100 the full control effect; nearly all actives have a fitted effect of over 60% in size
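72 h, 37 °C compound treatment of KB-3-1 parental cells; CellTiter-Glo added, 10 min, luminescence read. Data corrected against DMSO-only plates and normalized before curve fitting.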
HT1080 IDH1KD tx – kills HT-1080 cells with IDH1 knockdown. Potency, µM (titrated, usually from 46.1 µM), inactives show at the top dose activity, negative = toxicity, actives largely listed as cytotoxic. HT-1080 IDH1 knockdown viability, ATP luminescence, 48 h. 2% of 360,000 active. AID 686971;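 further: 0% = DMSO wells and -100% = cell-free medium wells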
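HT-1080-IDH1KD cells (IDH1 knocked down), 750/well in RPMI with 5% FBS, treated with compound 48 h at 37 degrees C. Viability by CellTiter-Glo luminescence, normalised to DMSO and no-cell wells; concentration-response curves classed.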
MCF10A rereplic – induces DNA re-replication in MCF 10a normal breast cells; MCF 10A DNA re-replication, Hoechst nuclear intensity, 48 h; Potency, µM (titrated, usually from 46.1 µM), without a hit: at the top dose activity, positive = re-replication, most hits filed as activators; 2.9% of 350,000 active; AID 624296; further: % of control where 0% means no effect; nearly all actives have a fitted effect of over 50% in size
KB-V1 MDR tox – KB-V1 MDR subline cytotoxicity; KB-V1 MDR cells viability, CellTiter-Glo, 72 h; Potency, µM (top dose mostly 46.1 µM), hits mostly cytotoxic; 3.4% of 400,000 active; further: on the % scale 0 is the no-effect control and ±100 the full control effect; nearly all actives have a fitted effect of over 60% in size
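Drug-selected KB-V1 cells, grown in DMEM lacking phenol red with 10% FBS, receive compound titrations; after three days at 37 degrees C, surviving cell ATP is quantified by CellTiter-Glo luminescence and responses normalized and curve-fitted.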
HT1080NT lethal – kills 2HG-producing HT-1080-NT fibrosarcoma cells | Potency, µM (series often up to 46.1 µM), for inactives: at the highest dose activity, negative = less viability, actives largely listed as cytotoxic | AID 686970 | 1.6% of 360,000 active | HT-1080-NT fibrosarcoma viability, CellTiter-Glo ATP luminescence, 48 h;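 further: NT is the 2HG producing partner of a matched IDH1 knockdown line; 0% = DMSO-treated cells and -100% = media-only wells without cells; nearly all actives have a fitted effect of over 55% in size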
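750 cells/well, RPMI + 5% FBS; 2 h settle, compound pin-transfer, 48 h at 37 degrees C. CellTiter-Glo 10 min RT, luminescence. Normalized to DMSO and media-only wells.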
Numbers without * were called inactive; i = inactive; ? = inconclusive; · = no result given; [ ] = another dose, or the depositor's remark. Compounds with a hit are over-represented: about 7.9% of the library has one in this group of screens. The call rests on the fitted dose curve; in most records, active means well fitted curve in the direction sought with a large enough effect; inconclusive means small, poorly fitted or top-dose-only effect, or another doubt; inactive means no such curve, though single readings can be large; an effect the other way counts as inactive or inconclusive. Potency means the concentration at half of the fitted maximal effect.

SMILES	SW480 rerep	KB-3-1 tox	HT1080 IDH1KD tx	MCF10A rereplic	KB-V1 MDR tox	HT1080NT lethal
CCCn1cc(NC(=O)C2CC(c3cccc(Br)c3)=NO2)cn1 (centres undefined)	16.4µM*	i	-2.5%[9.24 µM]	23.1µM*	i	?
Clc1ncc(CN2CCN(c3ccccc3)CC2)s1	-4.5%	i	0.0%	-1.7%	i	-17.2%
COC(CNc1ncnc2sc(-c3ccccc3)cc12)OC	2.0%	i	-0.6%	20.1%	i	-2.6%
Cc1c(CNC2CCC(C)CC2)c(C(=O)O)c(C)n1Cc1ccc(Cl)cc1 (centres undefined)	·	i	·	·	i	·
CCN=C1S/C(=C\c2ccc(-c3cccc(C(=O)O)c3)o2)C(=O)N1CC	5.8µM*	i	-13.1%	?	i	-7.8%
Cc1ccc(S(=O)(=O)N2CCN(c3nc(-n4ccnn4)nc4ccccc34)CC2)cc1	·	·	12.1%	·	·	19.8%
Cn1c(=O)c(C(=O)NNC(=O)c2ccc(Br)cc2)c(O)c2ccccc21	21.2%	25.9µM*	14.6µM*	23.1µM*	?	20.6µM*
C(=N\N1CCN(C2c3ccccc3-c3ccccc32)CC1)/c1ccncc1	9.1%	i	-1.2%	?	i	-0.1%
COc1ccc(-c2cc(C(F)(F)F)nc(S(=O)(=O)CCC(=O)N3CCOCC3)n2)cc1	?	?	2.8%	8.2µM*	?	3.2%
COc1ccc2c(c1)c1c(c(=O)n(-c3ccc(F)c(Cl)c3)c(=O)n1Cc1cccc(C)c1)n2C	·	i	·	·	i	·
COc1ccc(NC(=O)c2oc3ccc(S(=O)(=O)N4CCCCC4)cc3c2C)cc1	·	i	·	·	6.51µM*	·
CN(Cc1ccccc1)C(=O)c1csc([C@@H]2O[C@H](CO)[C@H](O)[C@H](O)[C@H]2O)n1	·	i	1.0%	·	i	16.5%
C#Cc1ccc([C@@H]2C=C(C(=O)NC3CC3)O[C@H](OCC)[C@H]2CCCO)cc1	-0.4%	i	0.4%	?	i	2.6%
COc1ccc(F)cc1C(=O)C1CCCN(Cc2cccn2-c2ccccn2)C1 (centres undefined)	?	i	?	?	i	?
CCOC(=O)c1cnc(-n2nc(C)cc2C)nc1NNc1nc(C)cc(C)n1	-22.7%	i	0.3%	-1.1%	i	1.7%
CNC(=O)/C(C#N)=C/c1c(N(Cc2ccccc2)Cc2ccccc2)nc2c(C)cccn2c1=O	0.2%	16.4µM*	?	?	23.1µM*	18.4µM*
COc1ccc(OC)c(/C=C/c2cc3ccccc3cn2)c1	·	5.17µM*	·	·	i	·
O=c1[nH][nH]c2c1C(C1CCCCC1)OC(C1CCCCC1)C2 (centres undefined)	·	?	0.5%	·	i	16.6%
COC(=O)c1c(NC(=O)Cc2cccs2)sc(C(=O)N2CCCCC2)c1C	-2.3%	i	-28.9%	9.4%	16.4µM*	-1.8%
COC(=O)c1ccccc1NC(=O)CSc1nc(C)cc(C)n1	-7.5%	i	0.7%	5.8%	i	-11.3%
CCC1=NN(C(=O)C(=O)Nc2ccc(Br)cc2)C(O)(C(F)(F)F)C1 (centres undefined)	47.2%	i	?	?	i	20.6µM*
Cc1nnc(SCc2cc(=O)[nH]c(/N=C(\N)Nc3ccccc3)n2)s1	?	?	18.4µM*	18.4µM*	?	?
COc1ccc(OCCCC(=O)Nc2ccc(OC)c(S(=O)(=O)N3CCOCC3)c2)cc1	-27.6%	i	-2.6%	6.0%	i	-2.4%
O=C(Nc1ccc2c(c1)CCC2)c1ccc(F)cc1	-1.8%	i	0.0%	2.6%	i	4.4%
Cc1cccc(N(CC(=O)Nc2ccccc2C(F)(F)F)S(=O)(=O)c2ccccc2)c1C	·	i	·	·	i	·
SMILES	SW480 rerep	KB-3-1 tox	HT1080 IDH1KD tx	MCF10A rereplic	KB-V1 MDR tox	HT1080NT lethal
O[C@H]1CN(Cc2cccs2)[C@@H](c2ccccc2)C[C@@H]1n1cc(C2CC2)nn1	·	i	2.8%	·	i	-5.7%
C/C(=N\NC(=O)c1ccccc1NC(=O)c1ccc(Cl)cc1)c1ccncc1	3.8%	1.46µM*	1.3µM*	1.5%	1.3µM*	0.517µM*
CC(=O)c1c(C)n(-c2cccc(C)c2)c2ccc(OC(=O)COc3ccccc3)cc12	·	i	·	·	?	·
O=C(CC(SCCO)c1ccc(F)cc1)c1ccco1 (centres undefined)	?	i	7.9%	20.6µM*	i	0.9%
COc1ccc(C[C@@H]2OC3(C=CC(=O)C=C3)O[C@H]2Cc2ccc(OC)cc2)cc1	0.92µM*	2.31µM*	1.3µM*	0.731µM*	?	5.17µM*
CCc1ccccc1N1C(=O)N(Cc2cc(=O)n3ccccc3n2)c2ccccc2S1(=O)=O	·	i	·	·	i	·
O=C(CSc1nnc(Cc2cccs2)n1-c1ccccc1)NCc1ccc2c(c1)OCO2	-2.2%	i	15.7%	16.8%	i	2.7%
COc1ccc(S(=O)(=O)N(CC(=O)N2CCC(C)CC2)c2ccc(C)cc2)cc1	·	i	·	·	i	·
COc1ccc(NC(=S)Nc2ccc(OCc3ccccc3)cc2)c(OC)c1	12.4%	?	-10.8%	8.9%	16.4µM*	-13.7%
COc1cccc(NC2C=CS(=O)(=O)C2)c1 (centres undefined)	-1.7%	i	7.3%	0.6%	?	5.7%
Cc1ccc(S(=O)(=O)Nc2ccccc2CNc2ccccn2)cc1	-3.0%	?	-0.5%	0.9%	20.6µM*	-0.4%
CC(C)c1ccc(CC(=O)N2CCC2(C)C(=O)Nc2ccc3c(c2)OCCO3)cc1 (centres undefined)	·	i	-27.3%	·	16.4µM*	-19.9%
CCN(CC)S(=O)(=O)c1nnc(NC(=O)COc2cccc(C)c2)s1	·	i	·	·	i	·
CCOc1ccccc1CNC(=O)CN1C(=O)C2CCCCN2c2ccc(C(=O)N(C)C)cc21 (centres undefined)	·	i	·	·	i	·
C/C(=N\NC(=O)C1(C)CC1(Br)Br)c1ccc(NC(=O)c2ccc(C)o2)cc1 (centres undefined)	1.8%	?	-8.7%	?	20.6µM*	-0.1%
Cc1ccc(C)c2sc(N3CCN(C(=O)c4ccc([N+](=O)[O-])o4)CC3)nc12	?	?	?	9.2µM*	?	?
CCOC(=O)C1CCN(c2c(-c3ccccc3)c3cc(Cl)ccc3[nH]c2=O)CC1	?	i	-1.2%	10.1%	i	-1.2%
O=c1c2cc(C(F)(F)F)ccc2sn1-c1ccccc1	·	?	-5.3%	·	20.6µM*	-16.3%

Source: PubChem BioAssay
